Laboratory results: PubChem BioAssay (NCI)
Compounds without any hit were thinned out: in the full panel of roughly 79,000, 15% have a hit. Values without a mark were called inactive. Activity calls are given as the source filed them. Cut-off read from the data, not from the text of the source: active = growth inhibition above about 70%; inactive = the rest.

What was measured:
[1] = NCI Yeast Anticancer Drug Screen. Data for the rad50 strain (AID 155);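 note: 0% = growth of vehicle-only cultures of the same strain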; conditions: S. cerevisiae rad50 strain growth inhibition, active compounds read high
Summary of the method: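 Relative growth inhibition (compound vs vehicle) was measured in yeast with a defined repair-gene alteration.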

[2] = NCI Yeast Anticancer Drug Screen. Data for the mec2-1 strain (AID 157); conditions: S. cerevisiae mec2-1 strain, active compounds read high
Summary of the method: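 Test agents were screened against the mec2-1 yeast strain, with defined DNA repair or cell cycle alteration. Growth was scored as inhibition against vehicle-only controls.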

[3] = NCI Yeast Anticancer Drug Screen. Data for the sgs1 mgt1 strain (AID 161);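 note: 0% = growth of cultures given vehicle only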; conditions: S. cerevisiae sgs1 mgt1 strain, active compounds read high
Summary of the method: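 Genetically altered yeast, compound exposure, growth inhibition relative to vehicle.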

[4] = NCI Yeast Anticancer Drug Screen. Data for the cln2 rad14 strain (AID 165);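 note: 0% = growth equal to vehicle treated cultures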; conditions: S. cerevisiae cln2 rad14 strain, active compounds read high
Summary of the method: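 Growth of compound-exposed yeast (cln2 rad14 genotype) measured and expressed as inhibition relative to vehicle.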

[5] = NCI Yeast Anticancer Drug Screen. Data for the bub3 strain (AID 167); conditions: S. cerevisiae bub3 mutant strain, active compounds read high
Summary of the method: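 Screening used yeast with an engineered genetic alteration affecting cell cycle control. Compound-exposed cultures were compared with vehicle cultures, and reduced growth was taken as inhibition.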

[6] = NCI Yeast Anticancer Drug Screen. Data for the mlh1 rad18 strain (AID 175); conditions: S. cerevisiae mlh1 rad18 strain growth inhibition, active compounds read high
Summary of the method: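 In this whole-cell yeast screen, a strain with altered DNA damage repair is challenged with compound, and its growth is measured against matched vehicle-treated controls.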

[7] = at 5.0 µM (retest, dose inferred, filed as 0.5)
[8] = at 50.0 µM (retest, dose inferred, filed as 5.0)

| Structure (SMILES) | growth inhibition [1, 7] | growth inhibition [1, 8] | growth inhibition ([1]; at 50.0 µM) | growth inhibition [2, 7] | growth inhibition [2, 8] | growth inhibition ([2]; at 50.0 µM) | growth inhibition [3, 7] | growth inhibition [3, 8] | growth inhibition ([3]; at 50.0 µM) | growth inhibition [4, 7] | growth inhibition [4, 8] | growth inhibition ([4]; at 50.0 µM) | growth inhibition [5, 7] | growth inhibition [5, 8] | growth inhibition ([5]; at 50.0 µM) | growth inhibition [6, 7] | growth inhibition [6, 8] | growth inhibition ([6]; at 50.0 µM) |
| --- | --- | --- | --- | --- | --- | --- | --- | --- | --- | --- | --- | --- | --- | --- | --- | --- | --- | --- |
| O=c1[nH]c2c([N+](=O)[O-])cc(Cl)cc2nc1/C=C(\O)c1ccc2ccccc2c1 | -4% | 95% (active) | 74.3% (active) | 7% | 98% (active) | 72.9% (active) | -8% | 95% (active) | 90.1% (active) | 6% | 94% (active) | 49.1% | -9% | 97% (active) | 70% (active) | 25% | 96% (active) | 71.5% (active) |
| ClC1(Cl)c2ccccc2-c2ccccc21 | -147% | -36% | 7.55% | -51% | -40% | -4.1% | -59% | -49% | -7.05% | -55% | -54% | 43.4% | -67% | -55% | -21% | -115% | -79% | -2.85% |
| Clc1ccccc1NN(Cc1ccccn1)c1ccccc1Cl | 16% | 54% | 76.5% (active) | -6% | 32% | 58.7% | 8% | 69% | 58.9% | -14% | 50% | 57% | 28% | 77% (active) | 88.4% (active) | 3% | 59% | 71.2% (active) |
| CCCCCCCCCCCCCCCCNC(C)c1ccccc1 (configuration not stated) | 0% | -3% | 98.1% (active) | -1% | 9% | 98.7% (active) | 6% | 4% | 99% (active) | -9% | -4% | 97.5% (active) | -6% | -6% | 99% (active) | -2% | 9% | 98.3% (active) |
| N=Nc1c(OC(=O)Nc2cccc(Cl)c2)[nH]c2ccccc12 | 36% | 99% (active) | 98.7% (active) | 14% | 99% (active) | 98.8% (active) | 28% | 99% (active) | 99% (active) | 15% | 99% (active) | 98.2% (active) | 1% | 99% (active) | 98.4% (active) | 33% | 99% (active) | 99.1% (active) |
| COc1cc2c(cc1O)C1C(O)C(O)C=C3CCN(C2)C31 (configuration not stated) | 4% | 97% (active) | 85.5% (active) | 4% | 97% (active) | 84.8% (active) | 5% | 96% (active) | 82.5% (active) | 14% | 96% (active) | 84% (active) | 2% | 95% (active) | 85.5% (active) | 3% | 97% (active) | 86.9% (active) |
| O=C(OCCCN1CCCC1)C(c1ccccc1)C1CCCCC1 (configuration not stated) | 20% | 67% | 63.8% | 9% | 87% (active) | 52.4% | 23% | 91% (active) | 85.9% (active) | 13% | 81% (active) | 79.8% (active) | 33% | 91% (active) | 54.4% | 42% | 95% (active) | 80.2% (active) |
| CCCC/C=C(/CCCNCCc1ccccc1)[Si](C)(C)C | 88% (active) | 98% (active) | 90.4% (active) | 90% (active) | 99% (active) | 93% (active) | 98% (active) | 99% (active) | 93.4% (active) | 89% (active) | 99% (active) | 91.5% (active) | 98% (active) | 99% (active) | 91.5% (active) | 97% (active) | 99% (active) | 90.9% (active) |
| O=C1C=C(c2cccc(-c3ccccc3)c2)CCC1 | 2% | 94% (active) | 93.5% (active) | -2% | 96% (active) | 95.3% (active) | -5% | 92% (active) | 97.2% (active) | 2% | 92% (active) | 95.8% (active) | 2% | 87% (active) | 96.3% (active) | -1% | 92% (active) | 96.4% (active) |
| CCC[N+]1=C(/C=C/c2cc(C)c3cccnc3c2O)C(C)(C)c2ccccc21 | 12% | 94% (active) | 93.7% (active) | 27% | 95% (active) | 90.3% (active) | 7% | 93% (active) | 86.5% (active) | -7% | 90% (active) | 81.8% (active) | 4% | 93% (active) | 92% (active) | 19% | 93% (active) | 93% (active) |
| Nc1nc(-c2ccc(Cl)cc2)cs1 | -20% | 94% (active) | 98% (active) | 4% | 91% (active) | 97.4% (active) | 8% | 91% (active) | 98.2% (active) | -44% | 92% (active) | 97% (active) | -29% | 90% (active) | 97.8% (active) | -30% | 97% (active) | 97.7% (active) |
| [N-]=[N+]=NC1=C(C(=O)c2ccccc2)C(=O)c2cccc3cccc1c23 | 13% | 18% | 32.7% | 6% | 27% | 20.4% | 18% | 30% | 37% | 6% | 17% | 35.2% | 8% | 40% | 25.4% | 4% | 29% | 70% (active) |
| O=C(O)CSc1nnc2c3ccccc3c3ccccc3c2n1 | -14% | 70% (active) | 48% | 6% | 46% | 30.1% | -2% | 55% | 7.8% | -33% | 65% | 47.7% | 17% | 53% | 54.9% | 9% | 71% (active) | 47.1% |
| CCCCCCCCCCCCSCCCN | -6% | 99% (active) | 99.2% (active) | -3% | 99% (active) | 99.5% (active) | -1% | 99% (active) | 99.2% (active) | -9% | 99% (active) | 99.5% (active) | -5% | 99% (active) | 99.5% (active) | -9% | 99% (active) | 99.5% (active) |
| C/C(=N/O)c1cccc(C(F)(F)F)c1 | -150% | -146% | 7.15% | -50% | -58% | 14.3% | -64% | -63% | -6.55% | -63% | -84% | 35.6% | -66% | -92% | 34.6% | -128% | -127% | 19.2% |
| Cn1c2c(c3ccccc31)CCN(CCCN1CCN(c3ccccc3)CC1)C2=O | 49% | 49% | 90.1% (active) | 43% | 43% | 89.2% (active) | 58% | 58% | 90.4% (active) | 38% | 38% | 91.5% (active) | 51% | 51% | 91.3% (active) | 41% | 41% | 84.7% (active) |
| c1cc2c3c(c1)[I+]c1cccc(c1-3)[I+]2 | 51% | 67% | 69.8% | 34% | 58% | 27.1% | 53% | 80% (active) | 65.9% | 24% | 40% | 45% | 39% | 31% | 36.3% | 64% | 88% (active) | 55.9% |
| CN1CCCC1c1cccc(Br)c1 (configuration not stated) | -163% | 81% (active) | 59% | -51% | 26% | 17.1% | -65% | 37% | 21.6% | -75% | 50% | -1.05% | -69% | 54% | -8.55% | -125% | 50% | 26.1% |
| CC1=CC(O)(c2nc3ccccc3s2)CC(C)(C)C1 (configuration not stated) | 3% | 60% | 69.7% | 6% | 61% | 56.1% | -1% | 61% | 64.2% | -2% | 51% | 47.7% | 15% | 31% | 41.4% | -2% | 69% | 66.4% |
